Rab9 prom act: activates the Rab9 promoter. Huh7 Rab9 promoter-luciferase reporter, luminescence, 24 h. hit rate 2.8% among 320,000. Potency, µM (doses to about 9.22 µM), for the others: at the highest dose activation, negative = inhibition, most hits filed as activators; further: % of control where 0% means no effect; nearly all actives have a fitted effect of over 60% in size
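Huh7 cells stably carrying a Rab9 promoter-luciferase reporter, 1500 cells per well in OP-MEM I with 10% FBS, treated with compound 24 hours at 37C. Luciferase activity read by luminescence after 10 minutes with Amplite reagent.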
ELG1 genotox: genotoxicity induction in ELG1-luciferase HEK293T cells | HEK293T ELG1-luciferase reporter, luminescence, 16 h | Potency, µM (top dose mostly 46 µM), without a hit: at the top dose activity change, positive = activation, usual class: activators | hit rate 1.3% among 330,000; further: % of control where 0% means no effect; nearly all actives have a fitted effect of over 60% in size
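16 hr compound incubation (37 °C, 5% CO2) of HEK293T cells carrying luciferase-tagged ELG1; luciferase then measured by ONE-Glo luminescence after 30 min at RT.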
NPC1 promoter act: NPC1 promoter activation; Huh7 NPC1 promoter luciferase reporter, 24 h; Potency, µM (top dose mostly 9.22 µM), for inactives: at the highest dose activation, actives largely listed as activators; hit rate 2.4% among 320,000; AID 485313; further: % of control where 0% means no effect; nearly all actives have a fitted effect of over 60% in size
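In 1536-well qHTS, Huh7 cells harboring an NPC1 promoter–luciferase construct received compound for 24 h; activation was quantified by luminescence following luciferase reagent addition.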
ELG1 repair inh: blocks ELG1-dependent DNA repair in HEK293T cells; HEK293T ELG1-luciferase reporter, luminescence, 16 h; DNA damage induced by 5-fluorouridine; Potency, µM (series often up to 46.1 µM), inactives show at the top dose activity change, negative = inhibition, most hits filed as inhibitors; hit rate 2.3% among 330,000; AID 504467; further: on the % scale 0 is the no-effect control and ±100 the full control effect; nearly all actives have a fitted effect of over 55% in size
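Cells (2,000 per well) received 5-fluorouridine plus test compound or DMSO and were incubated 16 hr at 37 °C, 5% CO2. Luciferase activity was read by luminescence 30 min after ONE-Glo addition; signal suppression marked inhibition of damage-induced ELG1 function.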
SMN2 splice enh: increases expression of the SMN2 splice variant | HEK293 SMN2-luciferase splicing reporter, luminescence, 30-36 h | Potency, µM (doses to about 46.1 µM), without a hit: top-dose activity change, positive = activation, most hits filed as activators | hit rate 2.8% among 210,000; further: % of control where 0% means no effect; nearly all actives have a fitted effect of over 55% in size
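qHTS luciferase splicing reporter: luminescence rises when SMN2 exon 7 is included in transfected HEK293 cells. Compound exposure lasted 30-36 h at 37C, with 4.5 mM final sodium butyrate as control, followed by a ONE-Glo read.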
FLuc modulator: counter-screen for miR-21 project: firefly luciferase inhibitors or activators | P08659 | AID 588342 | purified FLuc, Km substrates, luminescence inhibition | Potency, µM (titrated, usually from 57.5 µM), inactives show at the top dose activity change, negative = inhibition, usual class: inhibitors | hit rate 6.9% among 360,000;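 further: plate controls were vehicle for no effect and reference inhibitor for full effect; nearly all actives have a fitted effect of over 55% in size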
Target sequence (P08659 whole entry, looked up): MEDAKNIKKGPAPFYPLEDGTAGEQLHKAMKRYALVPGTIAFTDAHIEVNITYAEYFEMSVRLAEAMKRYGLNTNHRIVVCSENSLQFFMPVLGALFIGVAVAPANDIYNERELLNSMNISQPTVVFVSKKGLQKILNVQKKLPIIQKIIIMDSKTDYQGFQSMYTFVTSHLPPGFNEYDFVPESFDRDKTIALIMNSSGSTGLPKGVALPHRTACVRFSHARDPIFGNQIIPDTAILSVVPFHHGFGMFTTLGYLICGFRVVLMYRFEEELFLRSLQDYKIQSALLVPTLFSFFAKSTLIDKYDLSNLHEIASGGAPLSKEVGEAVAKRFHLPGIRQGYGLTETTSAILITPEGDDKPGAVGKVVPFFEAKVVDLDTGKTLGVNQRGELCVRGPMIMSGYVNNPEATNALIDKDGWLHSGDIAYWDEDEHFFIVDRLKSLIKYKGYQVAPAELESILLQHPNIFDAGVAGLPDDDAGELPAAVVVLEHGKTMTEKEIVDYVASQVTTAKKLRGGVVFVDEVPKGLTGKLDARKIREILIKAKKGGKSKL
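Biochemical qHTS of compounds, final roughly 60 µM downward over six points, against 10 nM purified firefly luciferase using Km concentrations of substrates (10 uM D-luciferin, 10 uM ATP) in Tris acetate pH 7.5 buffer; luminescence output.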
* hit, by the source's call; ? = inconclusive; nt = no result given; ! = not active in a repeat; [ ] = another dose, or the depositor's remark. This is a sample that favours compounds with a hit; in the whole collection about 9.4% have one here. The call rests on the fitted dose curve; in most records, active means well fitted curve in the direction sought with a large enough effect; inconclusive means small, poorly fitted or top-dose-only effect, or another doubt; inactive means no such curve, though single readings can be large; an effect the other way counts as inactive or inconclusive. Potency means the concentration at half of the fitted maximal effect.

SMILES | Rab9 prom act | ELG1 genotox | NPC1 promoter act | ELG1 repair inh | SMN2 splice enh | FLuc modulator
COc1ccccc1C(=O)Nc1nnc(SCc2cc(=O)n3ccc(C)cc3n2)s1 | nt | nt | nt | nt | nt | -14%
Cc1occc1C(=O)N/N=C/c1ccc(Br)s1 | 2.8µM* | ? | ? | ? | nt | 15µM*
COc1cccc(NC(=O)Nc2nc(SC)ns2)c1 | 1.4µM* | ? | 2.8µM* | ? | nt | 6.7µM*
Cc1c(Cl)cccc1NC(=O)Nc1ccc2snnc2c1 | nt | nt | nt | nt | 5% | ?
CCn1c(COc2ccccc2C)nc2ccccc21 | 25% | ? | 28% | ? | ? | 11µM*
COCCNC(=O)CNC(=O)c1nn(-c2ccc(OC)c(Cl)c2)c(=O)c2ccccc12 | 0% | 0% | -6% | -22% | 8% | -5%
O=C(CSc1nnc(-c2cccs2)o1)N1CCOCC1 | 0% | 4% | -1% | ? | -1% | 0%
CCOC(=O)N1CCC(NC(=O)c2cc3c(-c4ccccc4F)nn(C)c3s2)CC1 | 1% | -21% | -2% | 13µM* | -22% | 1%
COc1cccc(NC(=O)c2sc3nc4n(c(=O)c3c2C)CCC4)c1 | 4µM* | ? | ? | ? | nt | 19µM*!
C=Cc1ccc(Cn2c(C(=O)O)c(CNCc3cc(OC)ccc3OC)c3ccc(C)cc32)cc1 | nt | nt | nt | nt | nt | 5%
CCC(C)NC(=O)CCc1c(C)nc2cc(-c3ccc(OC)cc3OC)nn2c1C (stereo not drawn) | nt | nt | nt | nt | 5% | -1%
CC[C@H]1C2=C3C(CC[C@H]4C(OCc5ccc(F)cc5C(F)(F)F)OC[C@](C)([C@@H]34)N(C(=O)OC(C)(C)C)C2)C(COC)C1COC (stereo partly drawn) | nt | nt | nt | nt | -5% | nt
Cc1cccc2cc(CN(Cc3nnnn3Cc3ccco3)C3CCCC3)c3nnnn3c12 | -5% | -23% | 1% | 21µM* | -11% | 16%
COc1ccc(S(=O)(=O)Nc2ccc(-c3ccc4nncn4n3)cc2)c(OC)c1 | -1% | 1% | -4% | 6% | nt | 3%
Nc1cc(Cl)c([N+](=O)[O-])cc1O | nt | nt | nt | nt | 6% | nt
COc1ccc(CNC(=O)C2CCN(S(=O)(=O)c3c(C)noc3/C=C/c3ccccc3F)CC2)cc1 | nt | nt | nt | nt | nt | -13%
O=C(/C=C/Sc1ccccc1)c1ccc(Cl)cc1 | 2% | ? | 4% | -11% | 8% | 1.1µM*
O=C(Nc1cccc(Cl)c1)c1cnc[nH]1 | 4.5µM* | ? | 4µM* | ? | 11µM* | -23%
COc1ccccc1CNC(=O)Cn1c(-c2ccc(F)cc2)cc(C(C)=O)c1C | nt | nt | nt | nt | nt | -2%
COc1ccccc1NC(=O)c1c(C)cc(C)nc1SCC(=O)Nc1ccc(C)cc1 | nt | nt | nt | nt | nt | -14%
COc1ccc(NC(=O)c2ccco2)cc1NC(=O)C(C)(C)Oc1ccc(Cl)cc1 | nt | nt | nt | nt | -18% | -18%
COc1ccc(NC(=O)CCC(=O)N/N=C/c2cn(C)nc2C)cc1 | -1% | -3% | -3% | 9% | nt | 6%
COc1cc(C(=O)OC2CC[C@]3(C)C4CCC5[C@]6(O)CC(O)[C@]7(O)C(CN8CC(C)CCC8[C@]7(C)O)[C@]6(O)C[C@@]53O[C@]24O)cc(OC)c1OC (stereo partly drawn) | nt | nt | nt | nt | -9% | nt
O=C(O)[C@@H]1CCCN(S(=O)(=O)c2cccc3cccnc23)C1 | 0% | 0% | 2% | 21% | nt | -3%
CN(C)S(=O)(=O)c1cccc(-c2nnc(-c3ccccc3)o2)c1 | ? | ? | ? | ? | 10% | 24µM*
SMILES | Rab9 prom act | ELG1 genotox | NPC1 promoter act | ELG1 repair inh | SMN2 splice enh | FLuc modulator
COC(=O)NC1C=CCCC1C(C)=O (stereo not drawn) | nt | nt | nt | nt | -1% | nt
CCN(CC)c1ccc(/C=N/N2C(=O)c3ccccc3C2=O)cc1 | -2% | 0% | 0% | 21% | -15% | 4.3µM*
C[C@H](CO)N1C[C@H](C)[C@@H](CN(C)C(=O)Nc2ccc3c(c2)OCO3)Oc2c(NC(=O)Nc3ccc(C(F)(F)F)cc3)cccc2C1=O | nt | -6% | nt | 10µM* | nt | nt
O=C(Nc1cccc(Cl)c1N1CCCCC1)c1ccc2c(c1)OCCO2 | 2% | 0% | -6% | 0% | 17% | 3%
Cc1ccc2[nH]c(=O)c3cc(C(=O)NCCCN4CCC(C)CC4)sc3c2c1 | nt | nt | nt | nt | 14% | -1%
NC(=O)[C@H]1CC2(CC(c3cccc(NC(=O)COc4ccc(Cl)cc4)c3)=NO2)CN1C(=O)c1ccccc1C(=O)c1ccccc1 (stereo partly drawn) | -4% | -11% | -3% | ? | nt | ?
O=c1oc2ccccc2c(O)c1/C=N/c1ccccn1 | 2% | -3% | -5% | 5% | -6% | 11µM*
CN1C(=O)/C(=C/c2ccc(C(=O)Nc3ccc(O)cc3C(=O)O)cc2)SC1=S | 2% | 0% | 3% | ? | nt | 21µM*
COc1ccc(-n2nc(C(=O)NCC(=O)NCCc3ccc(OC)c(OC)c3)c3ccccc3c2=O)cc1Cl | -3% | -4% | -1% | 6.5µM* | nt | 0%
CCc1cccc(CC)c1NC(=O)C(Cc1ccccc1)NS(=O)(=O)c1cccc2nsnc12 (stereo not drawn) | nt | nt | nt | nt | -1% | -10%
CCN(CC)S(=O)(=O)c1ccc(N2CCCC2)c(NC(=O)c2nn(C)c(=O)c3ccccc23)c1 | 1% | -1% | -4% | 18µM* | nt | 4%
O=C(Nc1ccccc1Cl)c1cc(=O)c2ccccc2o1 | ? | ? | 3.5µM* | ? | nt | 15µM*
O=C1C2C3C=CC(C4CC34)C2C(=O)N1c1cccc2ccccc12 (stereo not drawn) | 10% | 4% | 14% | ? | nt | 6.7µM*
O=C(NCc1cccnc1)c1ccc(COc2ccccc2Cl)cc1 | -2% | 0% | -1% | ? | -13% | ?
Cc1cccc(-n2cnc(C(=O)O)c2)n1 | 0% | 0% | -1% | 2% | 24% | 3%
COc1ccc(C(=O)Nn2cnc3scc(-c4cccs4)c3c2=O)c(O)c1 | 2.5µM* | 7.3µM* | 2.8µM* | ? | 13µM* | 15µM*
C/C(=N\Nc1ccccc1[N+](=O)[O-])c1ccc(N2CCOCC2)cc1 | 3.2µM* | ? | 2.8µM* | ? | ? | 3.4µM*
COc1ccc(-n2c(C)cc(/C=N/Nc3nc(N4CCOCC4)nc(N4CCOCC4)n3)c2C)cc1 | 1% | -7% | -1% | 8.2µM* | -21% | 3%
O=C(N[C@@H]1C/C=C\C[C@H](CC(=O)N(CCO)Cc2ccccc2)C(=O)NC[C@@H](c2ccccc2)OC1=O)OCC1c2ccccc2-c2ccccc21 | nt | -2% | nt | ? | nt | nt
O=C(N/N=C/c1ccc([N+](=O)[O-])o1)c1cc(-c2ccncc2)nc2ccccc12 | -17% | -6% | -18% | ? | -22% | ?
Cn1c(=O)c2c(nc(NCCc3ccccc3)n2Cc2ccc(Cl)cc2)n(C)c1=O | nt | nt | nt | nt | 8% | -13%
Cc1cc(C)c(NC(=O)c2cc3c(=O)n4ccccc4nc3n2C)c(C)c1 | nt | nt | nt | nt | nt | -3%
Cc1cc(-c2csc(NC(=O)c3cccc(S(=O)(=O)N(C)C)c3)n2)c(C)n1-c1ccccc1 | -21% | -10% | -7% | ? | -45% | ?
Brc1ccc(/C=N/c2nc3ccccc3n2CCN2CCOCC2)cc1 | -1% | 2% | -2% | -1% | 8% | 24µM*
COc1ccc(-c2csc(-c3ccc(C(=O)O)cc3)n2)cc1 | 0.13µM* | 6% | 0.32µM* | ? | 2µM* | 0.95µM*

Compound activity: PubChem BioAssay, National Center for Advancing Translational Sciences (NCATS)
